{"source": "PubChem BioAssay (NCI)", "note": "This is part of a sample that, as a whole, favours compounds with a hit. Of some 83,000 tested, about 20% had one in any assay.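 Compound tested at a single concentration for 48 hours in 96-well plates; a percent growth value below 10 was scored as active.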 Calls of active or inactive are those of the source."}
{"test_system": "COLO 205 colon", "assay": "NCI-60 one-dose screen, 48 h (100 = growth as untreated, 0 = no growth, -100 = all killed)", "conditions": "10 µM unless noted", "protocol": "Cells are grown in 96 well plates and exposed to the test compound for 48 hours. Compounds are tested at a single concentration, which is 10^-5 M for most compounds. The reported endpoint is percent growth (GI% or GIPRCNT), where numbers from 0 - 100% represent growth inhibition, and numbers from -100% - 0 represent cell death. For example, a value of 40 represents 60% growth inhibition. A value of 0 means no net growth occurred over the course of the experiment. A value of -40 indicates 40% of cells at the beginning of the experiment died by the end of the experiment. A value of -100 means all cells are dead at the end of the experiment.\nNCI-60 Human Tumor Cell Lines Screen was performed using the standard one-dose NCI protocol, which is described in more detail at https://dtp.cancer.gov/discovery_development/nci-60/default.htm.\nCompounds with GIPRCNT values below 10 were considered active. Activity score was based on GIPRCNT using the following formula: […]\nScore is 0 for GIPRCNT values of 100 or above, 50 for GIPRCNT values of 0, and 100 for GIPRCNT values of -100."}
{"smiles": "O=C(CN1C=NC2C(N3CCOCC3)=NC=NC21)c1ccc(Br)cc1", "note": "(stereo not given)", "growth": "112% (inactive)"}
{"smiles": "CN1C(=O)N(C)C2(c3ccccc3)n3c(s/c(=C\\c4ccccc4)c3=O)=NNC12c1ccccc1", "note": "(stereo not given)", "growth": "112% (inactive)"}
{"smiles": "COc1cc(CNC(=O)c2ccsc2Nc2ccnc(C(F)(F)F)c2)ccc1O", "growth": "106% (inactive)"}
{"smiles": "Cc1c(C(=O)OCCO)cc(-c2ccc(Cl)cc2)n1-c1ccc(Cl)cc1Cl", "growth": "108% (inactive)"}
{"smiles": "C1=CC2(C=C1)OC21CCC2(C=CC3(C2)OC3C2CCCCC2)CC1", "note": "(stereo not given)", "growth": "120% (inactive)"}
{"smiles": "CCOC(=O)c1cc2c(n1Cc1ccccc1)-c1oncc1CCC2", "growth": "69% (inactive)"}
{"smiles": "COc1ccc(C2Nc3ncnc(N)c3N=C3c4ccccc4C(=O)C32)cc1", "note": "(stereo not given)", "growth": "93.2% (inactive)"}
{"smiles": "O=C(Nc1ccccc1O)c1ccc(-c2ccc(Cl)cc2Cl)o1", "growth": "90.7% (inactive)"}
{"smiles": "CC(C)CCOc1ccc(-c2n[nH]c(C(F)(F)F)c2-c2cncc(C#N)c2)c(O)c1", "growth": "49% (inactive)"}
{"smiles": "COc1ccc(-c2nc(-c3ccccc3)c(-c3ccccc3)[nH]2)cc1OC1CCCCC1", "growth": "98.1% (inactive)"}
{"smiles": "COc1ccc(OC)c(/C=C/C(=O)c2c(C)nc3ccccc3c2/C=C/c2ccccc2)c1", "growth": "86.4% (inactive)"}
{"smiles": "COc1ccc(Cn2cc(Cn3c(=O)c(-c4nc5ccccc5[nH]4)cc4ccccc43)nn2)c(OC)c1OC", "growth": "13.5% (inactive)"}
{"smiles": "Cc1c(-c2noc(-c3ccc([N+](=O)[O-])cc3)n2)no[n+]1[O-]", "growth": "113% (inactive)"}
{"smiles": "COc1ccc(-c2nsc3c2NC(=O)CC3c2ccc3c(c2)OCCO3)cc1", "note": "(stereo not given)", "growth": "-70.4% (active)"}
{"smiles": "O=C(CCc1nnc2sc(-c3ccc(Cl)cc3Cl)nn12)c1nc2ncccc2[nH]1", "growth": "-32.5% (active)"}
{"smiles": "COC(=O)C1(C)COP(=O)(Nc2ccc(OC)cc2)OC1", "note": "(stereo not given)", "growth": "109% (inactive)"}
{"smiles": "COc1ccc(CCN2C(=O)CCSC2=S)cc1OC", "growth": "114% (inactive)"}
{"smiles": "O=[N+]([O-])c1cc2c(ccc3occc32)o1", "growth": "-24.1% (active)"}
{"smiles": "CN(C)CCCNCc1ccc(-c2ccc(F)c(Cl)c2)o1", "growth": "-90% (active)"}
{"smiles": "O=c1oc2ccc(Cl)cc2c(=O)n1-c1ccc(Cl)cc1F", "growth": "6.93% (active)"}
{"smiles": "COc1c(B(O)O)cccc1-c1nc2ccc3[nH]ncc3c2c2c1C1CCC2C1", "note": "(stereo not given)", "growth": "50.4% (inactive)"}
{"smiles": "COC(=O)[C@H](NC(=O)C1(C)CCC[C@]2(C)[C@H]3C[C@H]4C(C(C)C)=C[C@]3(CC[C@@H]12)[C@@H]1C(=O)CCC(=O)[C@@H]14)C(C)C", "note": "(stereo not given in full)", "growth": "110% (inactive)"}
{"smiles": "COc1ccc(/C=C2/SC(=O)N(CC(=O)N3CCN(c4cc5c(cc4F)c(=O)c(C(=O)O)cn5C4CC4)CC3)C2=O)cc1", "growth": "108% (inactive)"}
{"smiles": "COc1ccc(N2C(=O)CC(c3cc(OC)c(OC)c(OC)c3)C3C2=NC(=O)N3C)cc1", "note": "(stereo not given)", "growth": "101% (inactive)"}
{"smiles": "O=C1NC(=S)NC(=O)C1=Cc1cn(Cc2cn(Cc3cccc4ccccc34)nn2)c2ccccc12", "growth": "114% (inactive)"}
{"smiles": "COc1ccc(-c2nnc(COc3ccc(C(=O)/C=C/c4ccco4)cc3)o2)cc1", "growth": "44.7% (inactive)"}
{"smiles": "CN1CCN(Cc2ccc(C(=O)Nc3cncc(C#Cc4cnc(N)c5ccccc45)c3)cc2C(F)(F)F)CC1", "growth": "-50.9% (active)"}
{"smiles": "COc1cc(C2C(C#N)=C(N)OC3=C2C(=O)c2ccccc2C3=O)cc(OC)c1OC", "note": "(stereo not given)", "growth": "89% (inactive)"}
{"smiles": "C=CCN1C(=O)/C(=c2\\sc3n(c2=O)NC2C(N=3)N(CC)C(=O)N2CC)c2ccccc21", "note": "(stereo not given)", "growth": "11.1% (inactive)"}
{"smiles": "CCCSC1=NC2C(N(CC)C(=O)N2CC)N1/N=C/C=C/c1ccccc1[N+](=O)[O-]", "note": "(stereo not given)", "growth": "0.744% (active)"}
{"smiles": "O=C1/C=C/[C@@H](O)[C@@H]2C[C@@H](O)C[C@H]2/C=C/CCCCO1", "growth": "-49.7% (active)"}
{"smiles": "COc1ccc(/C=C/C(=O)c2c(C)nc3ccccc3c2/C=C/c2ccccc2)cc1O", "growth": "109% (inactive)"}
{"smiles": "COc1ccc2c(c1)C=C1CSCC3=Cc4cc(OC)ccc4OC13O2", "growth": "3.24% (active)"}
{"smiles": "O=c1c2cc(F)cc(Cl)c2sc2c(Cl)nc3ccccc3c12", "growth": "116% (inactive)"}
{"smiles": "Cc1nn(-c2nc3ccccc3[nH]2)c2c1C(c1ccc(OCC(N)=O)cc1)CC(=O)N2", "note": "(stereo not given)", "growth": "117% (inactive)"}
{"smiles": "COc1ccc(C2C3=C(COC3=O)N(CCO)c3cc4c(cc32)OCCO4)cc1", "note": "(stereo not given)", "growth": "84.2% (inactive)"}
{"smiles": "O=C1c2ccc3c4c(ccc(c24)C(=O)N1CCCCO)C(=O)N(CCCCO)C3=O", "growth": "5.81% (active)"}
{"smiles": "Clc1ccc(Nc2scc3[n+]2CCC3)cc1", "growth": "120% (inactive)"}
{"smiles": "COc1ccc(/C=C/C(=O)c2ccc3cc(OC)c(OC)cc3c2)cc1OC", "growth": "25.9% (inactive)"}
{"smiles": "Nc1nc(Nc2cccc(F)c2)nc2ccccc12", "growth": "-54.1% (active)"}
